Each structure is given as a SMILES string. Results filed as inconclusive are left out. Where a call stands in place of a potency, no number is given. A number with no mark means an inactive call. Active and inactive are the calls of the source. Calls come from the whole dose curve; as a rule, active = well fitted inhibition curve with a large enough effect in the repeat runs; inconclusive = weak or mixed curves; inactive = no such curve, though single readings can be large or run the other way.
Potency is the fitted concentration of half-maximal effect.

Chain of Cytochrome P450 3A4 (Homo sapiens) (P08684 whole entry, looked up): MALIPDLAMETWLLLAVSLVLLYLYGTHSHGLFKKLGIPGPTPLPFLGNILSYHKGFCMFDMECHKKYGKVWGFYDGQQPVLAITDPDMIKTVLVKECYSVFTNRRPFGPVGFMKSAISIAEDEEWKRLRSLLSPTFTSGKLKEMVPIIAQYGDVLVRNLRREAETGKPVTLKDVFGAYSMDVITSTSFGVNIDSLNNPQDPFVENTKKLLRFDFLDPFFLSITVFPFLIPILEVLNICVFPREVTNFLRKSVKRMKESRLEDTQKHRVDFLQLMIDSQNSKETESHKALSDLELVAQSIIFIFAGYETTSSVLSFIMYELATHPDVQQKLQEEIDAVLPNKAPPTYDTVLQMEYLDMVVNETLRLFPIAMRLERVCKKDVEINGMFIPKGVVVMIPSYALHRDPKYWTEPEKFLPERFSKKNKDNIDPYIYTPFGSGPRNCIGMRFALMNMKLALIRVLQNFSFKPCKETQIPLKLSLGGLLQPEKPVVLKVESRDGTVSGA

This experiment deals with Cytochrome P450 3A4 (Homo sapiens) (UniProt P08684). Put plainly: Cytochrome P450 Family 3 Subfamily A Member 4 (CYP3A4) small molecule antagonists: luciferase reporter qHTS assay (AID 1671201). Note: nearly all actives have a fitted effect of over 50% in size. The note with it: P450-Glo CYP3A4 enzyme, luciferin luminescence, 1 h; series mostly up to 115 µM. The method in brief:
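P450-Glo CYP3A4 luminescent assay: compounds preincubated 10 min at room temperature with enzyme and proluciferin substrate, NADPH regeneration added, 1 h room-temperature reaction, stopped with luciferin detection reagent; luminescence read after 20 min. Ketoconazole positive control.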
In the case of `C=CCCCCCCCCCCCC`, the Potency entry is “inactive”.
The same measure, in the same setting: the value for `C=C(C)C(=O)OCCOP(=O)(O)OCCOC(=O)C(=C)C` was “inactive”; that for `O=C(CS(=O)Cc1ccco1)NC/C=C\COc1cc(CN2CCCCC2)ccn1` (centres undefined) was “inactive”.
Same read-out and setting: the value for `C=COCCOCCOCCOC=C` was “inactive”; that for `Cc1cccc(OCC(O)CNC(C)(C)C)c1C` (centres undefined) was “inactive”.
Turning to `C=C(C)C(=O)OCCNC(C)(C)C`, the Potency entry was “inactive”.
The same measure, in the same setting: the value for `NCCS` was “inactive”.
Same read-out and setting: the result for `COP(=O)(OC)OC(c1ccc(Cl)cc1)P(=O)(OC)OC` (centres undefined) reads “inactive”; that for `COc1ccc(-c2cc(=O)c3c(O)cc(O[C@@H]4O[C@H](CO[C@@H]5O[C@@H](C)[C@H](O)[C@@H](O)[C@H]5O)[C@@H](O)[C@H](O)[C@H]4O)cc3o2)cc1O`, “inactive”.
Consider `Cc1nc2n(c(=O)c1CCN1CCC(c3noc4cc(F)ccc34)CC1)CCC[C@H]2O`, for which the activity change, negative = inhibition is 3.18% [at 23.6 µM].
Consider `C[C@H](N)[C@H](O)c1cccc(O)c1`, for which the Potency entry is “inactive”.
Regarding `COc1cc(C(=S)N2CCOCC2)cc(OC)c1OC`, the Potency result was “inactive”.
On the same count and under the same terms, the result for `OCCCCC(O)CO` (centres undefined) reads “inactive”.
Still for that read-out and setting: the result for `CC(S)C(=O)NCC(=O)O` (centres undefined) reads “inactive”; that for `Cc1cccc(C)c1OCC(C)N` (centres undefined), “inactive”; that for `CC/C=C\CC1=C(C)CCC1=O`, “inactive”.
Same read-out and setting: the value for `CC(=O)CCCCn1c(=O)c2c(ncn2C)n(C)c1=O` was “inactive”; that for `C[C@@H](O)[C@H]1C(=O)N2C(C(=O)O)=C(SCCN=CN)C[C@H]12` was “inactive”.
With `CCN1CCc2nc(N)oc2CC1`, the Potency entry was “inactive”.
The same measure, in the same setting: the result for `C[C@H](CCC(=O)O)[C@H]1CC[C@H]2[C@@H]3C(=O)C[C@@H]4CC(=O)CC[C@]4(C)[C@H]3CC(=O)[C@]12C` reads “inactive”; that for `O=C1c2ccccc2C(=O)C1c1ccccc1`, “inactive”.
The same measure, in the same setting: the result for `CC1(CO)CN(c2ccccc2)NC1=O` (centres undefined) reads 31.7 µM (active).
The same measure, in the same setting: the value for `Nc1ncnc(Nc2ccccc2)n1` was “inactive”; that for `C=C(C)C(=O)OCCN(CC)CC` was “inactive”; that for `C=C(C)C1CCC(C)(O)CC1` (centres undefined) was “inactive”.
For `CO[C@@H]1[C@@H](OC(N)=O)[C@@H](O)[C@H](Oc2ccc3c(O)c(NC(=O)c4ccc(O)c(CC=C(C)C)c4)c(=O)oc3c2C)OC1(C)C`, the Potency entry is “inactive”.
On the same count and under the same terms, the result for `CCOc1cc(NC(C)=O)ccc1C(=O)OC` reads “inactive”; that for `COCCOCCOCCOCCOCCO`, “inactive”.
As to `O=C1c2ccccc2C(=O)c2cc(S(=O)(=O)O)ccc21`, the Potency result was “inactive”.
